Potency, activity, negative = inhibition and activity change, negative = inhibition data for nine molecules are collected here from PubChem BioAssay (NCATS).

Test [1] addresses Lysosomal acid glucosylceramidase (Homo sapiens) (UniProt P04062). As to the kind of experiment: Glucocerebrosidase-p2 (AID 348; in the data active = potency below about 10 µM; also: potency is read from the fitted curve at half-maximal effect). To be noted: purified GBA, blue fluorogenic substrate, 40 min. The gist of the method: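 Compounds titrated from 0.6 nM upwards against 0.2 nM enzyme in pH 5.9 citric acid/KH2PO4, taurocholate, tween-20; blue fluorogenic substrate 80 uM, 40 min room temperature, stopped and read Ex 365/Em 440 for AC50.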

For test [2], the target named is Cytochrome P450 1A2 (Homo sapiens) (UniProt P05177). As to the kind of experiment: p450-cyp1a2 (AID 410; calls by dose curve; also: potency is read from the fitted curve at half-maximal effect). Conditions: recombinant CYP1A2, luciferin-ME demethylation, luminescence; series mostly up to 11.4 µM. The method, boiled down: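 Human CYP1A2 (20nM) demethylated Luciferin-ME at its Km (100uM) in 100mM KPO4. After 10 min compound preincubation, NADPH regeneration ran the reaction 60 min at room temperature. Luciferin was read by luminescence, normalized to 57 uM furafylline.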
Sequence of Cytochrome P450 1A2 (Homo sapiens) (P05177 whole entry, looked up): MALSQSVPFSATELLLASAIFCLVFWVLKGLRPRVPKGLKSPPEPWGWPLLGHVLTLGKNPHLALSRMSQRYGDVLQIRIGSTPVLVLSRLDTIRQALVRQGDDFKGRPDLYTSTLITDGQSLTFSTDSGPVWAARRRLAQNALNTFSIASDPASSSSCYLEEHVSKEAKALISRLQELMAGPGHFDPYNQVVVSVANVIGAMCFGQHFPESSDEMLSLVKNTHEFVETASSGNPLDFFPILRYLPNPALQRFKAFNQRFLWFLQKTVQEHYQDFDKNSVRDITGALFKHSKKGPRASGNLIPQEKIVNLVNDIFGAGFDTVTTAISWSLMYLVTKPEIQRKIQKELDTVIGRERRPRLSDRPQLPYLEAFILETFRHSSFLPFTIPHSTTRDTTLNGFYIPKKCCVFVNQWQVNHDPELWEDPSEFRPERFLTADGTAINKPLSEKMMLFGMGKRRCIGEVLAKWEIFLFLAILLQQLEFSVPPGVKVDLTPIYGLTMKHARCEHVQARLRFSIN

Test [3] can be described thus: Stat Signaling Pathway (AID 446).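 Also: ME-180 cervical cancer cells given 40 pM IL-6 alongside compound; SIE-controlled beta-lactamase reporter measured as 460/530 nm FRET emission ratio; % is scaled to controls: 0 for no effect and ±100 for the full control effect.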 To be noted: ME-180 SIE beta-lactamase reporter, IL-6 stimulated, 5 h; at 7.69 µM (top of the series) unless noted. The gist of the method: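 ME-180 cells carrying a SIE-driven beta-lactamase reporter are stimulated with 40 pM IL-6 for 5 h at 37C in the presence of compound. The 460/530 nm FRET substrate ratio is read after 2.5 h at RT. Data are normalised to 300 pM IL-6 and to 125 nM JAK inhibitor controls.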

The target in test [4] is Glucocorticoid receptor (Homo sapiens) (UniProt P04150). Description: GR-GFP Redistribution (AID 450;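 active = compounds whose dose series gives a full or clear partial fitted curve of increased nuclear translocation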; also: potency is read from the fitted curve at half-maximal effect). Conditions: U2OS GR-GFP nuclear translocation, laser cytometry, 2 h.
Sequence of Glucocorticoid receptor (Homo sapiens) (P04150 whole entry, looked up): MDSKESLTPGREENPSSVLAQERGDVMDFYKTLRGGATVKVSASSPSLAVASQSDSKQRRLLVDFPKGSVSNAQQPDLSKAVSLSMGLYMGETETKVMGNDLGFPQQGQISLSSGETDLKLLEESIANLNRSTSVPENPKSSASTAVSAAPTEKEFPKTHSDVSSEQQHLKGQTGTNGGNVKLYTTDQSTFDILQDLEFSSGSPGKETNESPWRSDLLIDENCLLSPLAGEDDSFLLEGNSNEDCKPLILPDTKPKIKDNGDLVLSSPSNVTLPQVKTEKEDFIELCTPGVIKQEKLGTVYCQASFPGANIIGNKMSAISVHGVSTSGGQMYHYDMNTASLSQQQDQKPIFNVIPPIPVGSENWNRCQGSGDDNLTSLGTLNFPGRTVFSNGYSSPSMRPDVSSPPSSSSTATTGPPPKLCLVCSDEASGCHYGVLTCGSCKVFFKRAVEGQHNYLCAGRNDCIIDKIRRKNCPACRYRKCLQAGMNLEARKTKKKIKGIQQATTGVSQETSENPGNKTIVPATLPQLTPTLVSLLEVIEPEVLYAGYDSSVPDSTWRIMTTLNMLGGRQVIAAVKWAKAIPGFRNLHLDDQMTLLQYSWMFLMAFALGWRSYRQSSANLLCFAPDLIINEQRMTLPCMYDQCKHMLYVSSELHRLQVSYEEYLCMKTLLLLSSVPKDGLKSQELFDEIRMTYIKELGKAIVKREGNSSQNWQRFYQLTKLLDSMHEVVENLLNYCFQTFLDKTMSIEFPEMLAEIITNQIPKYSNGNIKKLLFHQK
The target is the same in test [5]. As to the kind of experiment: GR-EFC Redistribution (AID 451; calls by dose curve; also: potency is read from the fitted curve at half-maximal effect). To be noted: CHO-K1 GR-EFC translocation, beta-gal luminescence, 2 h. The gist of the method:
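CHO-K1 cells expressing nuclear EA and GR-ED fragments of b-gal; compounds titrated up to 46 uM final, 2 h at 37 C. GR nuclear translocation read as complemented b-gal luminescence after 1 h RT detection.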

Test [6] has as its target 3',5'-cyclic-AMP phosphodiesterase 4B (Homo sapiens) (UniProt Q07343). Description: qHTS Assay for Inhibitors of PDE-IV (AID 607; active = well fitted activation curve with a large enough effect in the main read-out, with a control signal flat, not every such curve was filed as active; also: % of control where 0% means no effect). Conditions: HEK293 ACTOne CNG channel cells, membrane potential fluorescence; series mostly up to 22.9 µM. The method, boiled down: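 HEK293 ACTOne cells with CNG channel (1000/well), endogenous PDE4; membrane potential dye, compounds up to 22.9 uM final. Fluorescence Ex 535/Em 590; RO 20-1724 (100 uM final) as reference.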
In general terms: Quantitative high-throughput screening tests each substance at several concentrations.

The target of test [7] is Cytochrome P450 2C9 (Homo sapiens) (UniProt P11712). As to the kind of experiment: qHTS Assay for Inhibitors and Substrates of Cytochrome P450 2C9 (AID 883; active = well fitted curve in the direction sought with a large enough effect; an effect the other way counts as inactive or inconclusive; also: nearly all actives have a fitted effect of over 60% in size; also: potency is read from the fitted curve at half-maximal effect; as to activity change, negative = inhibition: % is scaled to controls: 0 for no effect and ±100 for the full control effect). To be noted: recombinant CYP2C9, luciferin-H luminescence, 60 min; series mostly up to 11.4 µM. The gist of the method: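 Human CYP2C9 (10nM) with Luciferin-H at 100uM (its KM) in 25mM KPO4; compound preincubated 10 min at 37C, then NADPH regeneration for 60 min at 37C. Luciferin read by luminescence after detection reagent; normalized to 57uM sulphaphenazole as full inhibition.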
Sequence of Cytochrome P450 2C9 (Homo sapiens) (P11712 whole entry, looked up): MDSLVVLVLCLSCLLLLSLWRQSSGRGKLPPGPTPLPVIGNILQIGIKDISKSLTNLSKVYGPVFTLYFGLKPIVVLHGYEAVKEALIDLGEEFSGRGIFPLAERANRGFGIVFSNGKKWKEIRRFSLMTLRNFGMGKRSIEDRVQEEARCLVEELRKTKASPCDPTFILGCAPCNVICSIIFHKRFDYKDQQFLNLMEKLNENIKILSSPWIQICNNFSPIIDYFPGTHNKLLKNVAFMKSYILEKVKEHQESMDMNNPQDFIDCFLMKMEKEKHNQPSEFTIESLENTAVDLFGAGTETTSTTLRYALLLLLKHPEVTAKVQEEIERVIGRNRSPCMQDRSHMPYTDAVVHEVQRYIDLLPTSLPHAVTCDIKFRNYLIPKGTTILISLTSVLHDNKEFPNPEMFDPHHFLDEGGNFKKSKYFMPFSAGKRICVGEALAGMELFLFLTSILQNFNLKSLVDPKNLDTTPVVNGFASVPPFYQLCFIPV

Test [8] deals with Cytochrome P450 3A4 (Homo sapiens) (UniProt P08684). As to the kind of experiment: qHTS Assay for Inhibitors and Substrates of Cytochrome P450 3A4 (AID 884; active = well fitted curve in the direction sought with a large enough effect; an effect the other way counts as inactive or inconclusive; also: potency is read from the fitted curve at half-maximal effect; nearly all actives have a fitted effect of over 50% in size). Conditions: recombinant CYP3A4, Luciferin-PPXE luminescence; series mostly up to 57.1 µM. The gist of the method:
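20 nM human CYP3A4 with 25 uM Luciferin-PPXE (at KM) in 200 mM KPO4, preincubated 10 min with compound; NADPH regeneration started a 60 min RT reaction. Luciferin detected by luminescence, normalized to 57 uM ketoconazole as full inhibition.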

Test [9] has the same target. Description: qHTS Assay for Activators of Cytochrome P450 3A4 (AID 885; active = well fitted curve in the direction sought with a large enough effect; an effect the other way counts as inactive or inconclusive; also: nearly all actives have a fitted effect of over 65% in size). To be noted: recombinant CYP3A4, Luciferin-PPXE luminescence, 60 min; series mostly up to 11.4 µM. The gist of the method:
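Human CYP3A4 (20 nM) with Luciferin-PPXE at 25 uM (its KM) in 200 mM KPO4; 10 min compound preincubation, then NADPH regeneration and 60 min reaction at RT. Luciferin read by luminescence; normalized to 57 uM ketoconazole full inhibition.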

Test [10] deals with Cytochrome P450 2D6 (Homo sapiens) (UniProt P10635). Description: qHTS Assay for Inhibitors and Substrates of Cytochrome P450 2D6 (AID 891; active = well fitted curve in the direction sought with a large enough effect; an effect the other way counts as inactive or inconclusive; also: potency is read from the fitted curve at half-maximal effect; nearly all actives have a fitted effect of over 60% in size). To be noted: recombinant CYP2D6, luciferin-ME EGE luminescence; series mostly up to 11.4 µM. The gist of the method:
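Human CYP2D6 (5 nM) with 30 uM Luciferin-ME EGE (at Km) in 100 mM KPO4, compound preincubated 10 min, then NADPH regeneration system for 60 min at room temperature. Luciferin read by luminescence; normalized to 1.43 uM quinidine.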

For test [11], the target named is Cytochrome P450 2C19 (Homo sapiens) (UniProt P33261). As to the kind of experiment: qHTS Assay for Inhibitors and Substrates of Cytochrome P450 2C19 (AID 899; active = well fitted curve in the direction sought with a large enough effect; an effect the other way counts as inactive or inconclusive; also: nearly all actives have a fitted effect of over 60% in size; also: potency is read from the fitted curve at half-maximal effect). Conditions: recombinant CYP2C19, luciferin-H EGE luminescence; series mostly up to 11.4 µM. The gist of the method: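 5 nM human CYP2C19 with 10uM Luciferin-H EGE (at KM) in 50mM KPO4, compound preincubated 10 min at 37C, then NADPH regeneration for 60 min at 37C. Luciferin read by luminescence after detection reagent; normalized to 57uM ketoconazole as full inhibition.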
Sequence of Cytochrome P450 2C19 (Homo sapiens) (P33261 whole entry, looked up): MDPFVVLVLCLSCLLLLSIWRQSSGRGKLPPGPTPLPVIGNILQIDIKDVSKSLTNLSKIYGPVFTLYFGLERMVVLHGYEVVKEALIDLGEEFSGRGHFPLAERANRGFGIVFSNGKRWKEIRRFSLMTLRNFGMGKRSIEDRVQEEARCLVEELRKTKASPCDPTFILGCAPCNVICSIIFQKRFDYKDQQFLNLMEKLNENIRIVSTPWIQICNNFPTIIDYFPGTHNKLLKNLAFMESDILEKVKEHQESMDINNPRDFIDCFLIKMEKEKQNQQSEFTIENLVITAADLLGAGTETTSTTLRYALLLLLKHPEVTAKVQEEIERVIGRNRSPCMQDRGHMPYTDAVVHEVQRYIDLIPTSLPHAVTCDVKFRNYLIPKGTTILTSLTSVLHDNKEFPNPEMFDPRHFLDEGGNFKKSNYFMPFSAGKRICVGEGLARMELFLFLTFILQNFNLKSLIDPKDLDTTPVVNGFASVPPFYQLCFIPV

Test [12] can be described thus: AP1 Signaling Pathway (AID 357).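 Also: ME-180 reporter cells stimulated with EGF at its EC50 level; % is scaled to controls: 0 for no effect and ±100 for the full control effect.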 Conditions: ME-180 (cervical carcinoma) AP-1-bla reporter, EGF-induced, beta-lactamase ratio, 5 h; at 7.69 µM (top of the series) unless noted. The gist of the method:
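Cells are seeded overnight, exposed to compound titrations and an EC50 level of EGF for 5 hours at 37 °C, then loaded with CCF4 dye for 2.5 hours. Beta-lactamase activity under the AP-1 element is read as a blue/green ratio.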

The target in test [13] is Mitogen-activated protein kinase 10 (Mus musculus) (UniProt Q61831). Description: JNK3 AlphaScreen Assay (AID 530).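 Also: kinase came from lysate of stimulated human HepG2 cells; signal reports phosphorylation of biotinylated GST-cJun 1-79 at Ser73 with 10 µM ATP; % is scaled to controls: 0 for no effect and ±100 for the full control effect.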 To be noted: JNK3 lysate, c-Jun phosphorylation; series mostly up to 11.4 µM. The gist of the method:
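qHTS format: compounds tested as titrations against IL-1beta/TNF-alpha-activated HepG2 lysate JNK3 with biotin-GST-cJun substrate and 10 uM ATP at room temperature. Loss of anti-phospho-cJun AlphaScreen signal indicates inhibition.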
(In Alpha technology, singlet oxygen from a donor bead excites a nearby acceptor bead.)

“And” between values parts separate entries of the source, which are not always exact repeats. Equal values may be shown once. A number with no mark means an inactive call. Records with an inconclusive call do not appear. The source made the active and inactive calls. Unless noted, calls follow the shape of the dose curve; as a rule, active = well fitted curve in either direction with a large enough effect (not every such curve was filed as active); inconclusive = small, poorly fitted or top-dose-only effect, or another doubt; inactive = flat fitted curve, though single readings scatter. Some results are limits rather than exact numbers.

Sequence of Cytochrome P450 3A4 (Homo sapiens) (P08684 whole entry, looked up): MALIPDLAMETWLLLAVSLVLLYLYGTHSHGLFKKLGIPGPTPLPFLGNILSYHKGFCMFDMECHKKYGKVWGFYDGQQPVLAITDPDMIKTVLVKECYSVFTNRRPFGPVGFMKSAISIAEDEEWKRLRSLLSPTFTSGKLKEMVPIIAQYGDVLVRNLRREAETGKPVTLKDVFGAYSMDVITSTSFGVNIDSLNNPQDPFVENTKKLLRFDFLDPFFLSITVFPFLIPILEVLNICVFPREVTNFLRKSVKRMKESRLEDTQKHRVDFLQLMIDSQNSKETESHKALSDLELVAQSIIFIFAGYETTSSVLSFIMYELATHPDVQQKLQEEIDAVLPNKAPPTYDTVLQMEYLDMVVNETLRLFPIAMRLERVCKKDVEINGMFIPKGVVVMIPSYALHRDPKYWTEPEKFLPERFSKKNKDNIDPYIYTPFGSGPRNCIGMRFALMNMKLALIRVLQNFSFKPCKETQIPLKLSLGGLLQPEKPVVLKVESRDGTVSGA
Sequence of 3',5'-cyclic-AMP phosphodiesterase 4B (Homo sapiens) (Q07343 whole entry, looked up): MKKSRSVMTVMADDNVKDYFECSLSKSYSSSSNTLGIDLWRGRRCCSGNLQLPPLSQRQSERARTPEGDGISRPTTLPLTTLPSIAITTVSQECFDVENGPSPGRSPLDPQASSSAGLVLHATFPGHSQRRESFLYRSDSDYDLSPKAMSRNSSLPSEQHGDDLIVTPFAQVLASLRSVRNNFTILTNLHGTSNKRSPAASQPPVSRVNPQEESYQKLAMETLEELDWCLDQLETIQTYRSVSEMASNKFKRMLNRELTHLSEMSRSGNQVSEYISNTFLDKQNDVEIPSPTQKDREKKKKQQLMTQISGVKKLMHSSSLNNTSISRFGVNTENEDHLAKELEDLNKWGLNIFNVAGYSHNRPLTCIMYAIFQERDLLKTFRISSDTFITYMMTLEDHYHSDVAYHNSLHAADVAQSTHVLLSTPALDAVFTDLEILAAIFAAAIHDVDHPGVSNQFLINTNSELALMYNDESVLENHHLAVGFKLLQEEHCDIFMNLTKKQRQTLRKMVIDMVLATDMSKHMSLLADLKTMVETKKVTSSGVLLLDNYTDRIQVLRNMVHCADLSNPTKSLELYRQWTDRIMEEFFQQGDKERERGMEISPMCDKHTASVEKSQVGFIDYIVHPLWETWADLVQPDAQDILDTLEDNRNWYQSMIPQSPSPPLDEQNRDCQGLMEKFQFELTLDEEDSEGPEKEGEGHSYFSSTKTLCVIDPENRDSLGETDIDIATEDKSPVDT
Sequence of Lysosomal acid glucosylceramidase (Homo sapiens) (P04062 whole entry, looked up): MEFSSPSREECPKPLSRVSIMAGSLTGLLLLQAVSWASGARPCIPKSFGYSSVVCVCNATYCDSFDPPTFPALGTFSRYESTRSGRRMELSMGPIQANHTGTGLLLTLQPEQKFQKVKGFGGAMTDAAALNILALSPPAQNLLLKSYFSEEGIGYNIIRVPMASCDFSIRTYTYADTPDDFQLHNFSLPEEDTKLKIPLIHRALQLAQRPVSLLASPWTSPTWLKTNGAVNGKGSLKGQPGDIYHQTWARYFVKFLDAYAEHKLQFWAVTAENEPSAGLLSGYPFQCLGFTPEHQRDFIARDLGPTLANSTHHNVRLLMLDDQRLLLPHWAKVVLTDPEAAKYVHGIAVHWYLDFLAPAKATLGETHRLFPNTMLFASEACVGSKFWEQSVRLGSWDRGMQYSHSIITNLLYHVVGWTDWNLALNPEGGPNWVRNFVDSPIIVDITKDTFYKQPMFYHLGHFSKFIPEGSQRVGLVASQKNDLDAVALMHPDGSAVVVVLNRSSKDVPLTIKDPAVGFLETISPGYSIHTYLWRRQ
Sequence of Cytochrome P450 2D6 (Homo sapiens) (P10635 whole entry, looked up): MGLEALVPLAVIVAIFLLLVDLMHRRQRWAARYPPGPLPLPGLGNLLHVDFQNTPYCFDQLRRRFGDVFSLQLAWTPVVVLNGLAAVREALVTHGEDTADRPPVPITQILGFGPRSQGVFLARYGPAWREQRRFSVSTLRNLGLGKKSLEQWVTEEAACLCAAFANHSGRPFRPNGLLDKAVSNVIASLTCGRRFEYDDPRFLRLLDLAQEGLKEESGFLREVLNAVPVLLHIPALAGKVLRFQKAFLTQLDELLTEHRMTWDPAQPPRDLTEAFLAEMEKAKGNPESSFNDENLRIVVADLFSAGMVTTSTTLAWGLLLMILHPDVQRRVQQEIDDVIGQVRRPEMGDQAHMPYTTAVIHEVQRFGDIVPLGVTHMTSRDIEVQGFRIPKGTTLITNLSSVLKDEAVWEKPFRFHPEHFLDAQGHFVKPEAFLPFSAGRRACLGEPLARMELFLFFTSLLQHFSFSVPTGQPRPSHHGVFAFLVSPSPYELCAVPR

With `N=C1C=CC(=C(c2ccc(N)cc2)c2ccc(N)cc2)C=C1`, the Potency in test [1] was greater than 11.4 µM; in test [2], 3.98 µM (active); in [4], greater than 46 µM; in [5], greater than 9.22 µM; in test [8] it was 12.6 µM (active) and 3.16 µM (active); in test [10], 1.58 µM (active). Besides, the activity, negative = inhibition in [3] is -20.9%. The Potency result in test [6], in test [7], in test [9] and in test [11] was “inactive” throughout.
For `O=C(c1[nH]o[n+](=O)c1C(=O)c1csc2ccccc12)c1csc2ccccc12`, the Potency in test [1] was greater than 11.4 µM; in test [4], greater than 46 µM; in test [5], greater than 9.22 µM; in test [7] it was 1.58 µM (active). Besides, the activity change, negative = inhibition in [12] is 3.39%. The activity, negative = inhibition in [3] is -7.78%. For the same molecule, the Potency entry in test [13], in [6] and in test [9] was “inactive” throughout.
Regarding `COc1cccc2c1C(=N)c1c(O)c3c(c(O)c1C2=O)C[C@](O)(C(C)=O)C[C@@H]3O[C@H]1C[C@H](N)[C@@H](O)[C@H](C)O1`, the Potency in test [1] is greater than 11.4 µM; in test [4], greater than 46 µM; in test [5], greater than 9.22 µM. Moreover, in [12], the activity change, negative = inhibition is -2.66%. Also, the Potency result in test [6] was “inactive”.
On to `Clc1ccccc1NN(Cc1ccccn1)c1ccccc1Cl`, for which the Potency is greater than 11.4 µM in test [1], greater than 46 µM in test [4], greater than 9.22 µM in test [5] and 3.98 µM (active) in test [11]. Besides, in test [12], the activity change, negative = inhibition is -10%. For the same molecule, in [3], the activity, negative = inhibition is -11%. Also, the Potency result in test [13] and in test [6] was “inactive” throughout.
With `NS(=O)(=O)c1ccc(N=Nc2ncccc2O)cc1`, the figures for the Potency in test [1], in test [4] and in [5] were greater than 11.4 µM, greater than 46 µM and greater than 9.22 µM, respectively. The activity change, negative = inhibition in test [12] is 7.11%. For the same molecule, the activity, negative = inhibition in test [3] is 5.47%. The Potency entry in [13], in test [6] and in test [9] was “inactive” each time.
As for `O=C1c2ccccc2-c2ccc(N(Cc3ccc(Br)cc3)Cc3ccc(Br)cc3)cc21`, the Potency was greater than 11.4 µM in [1], greater than 46 µM in test [4] and greater than 9.22 µM in test [5]. In test [12], the activity change, negative = inhibition is -16.3%. Also, the activity, negative = inhibition in test [3] was 4.89%. Further, in test [6], the Potency result is “inactive”.
Take `C[C@@H]1CC[C@H]2[C@H](C)[C@H]3[C@H](C[C@H]4[C@@H]5CC=C6C[C@@H](O)CC[C@@]6(C)[C@@H]5C[C@@H](O)[C@]34C)N2C1`: the Potency is greater than 11.4 µM in [1], greater than 46 µM in [4] and greater than 9.22 µM in [5]. Also, in test [12], the activity change, negative = inhibition is -4.34%. Further, the activity, negative = inhibition in [3] is -3.84%. For the same molecule, the Potency entry in test [13] and in [6] was “inactive” each time.
On to `Cc1c(Cl)cc(C(C)(C)C)c(O)c1Cc1c(C)c(Cl)cc(C(C)(C)C)c1O`, for which the results for the Potency in [1], in test [4] and in [5] were greater than 11.4 µM, greater than 46 µM and greater than 9.22 µM, respectively. In test [12], the activity change, negative = inhibition is 10.4%. Besides, the Potency entry in test [13] and in [6] was “inactive” in each case.
On to `CC(C)(C)NCC[C@@H](O)c1cc(C(F)(F)F)nc2c(C(F)(F)F)cccc12`, for which the Potency in test [1] is greater than 11.4 µM; in test [4] it was greater than 46 µM; in test [5], greater than 9.22 µM; in [10], 0.316 µM (active). Also, in test [12], the activity change, negative = inhibition was 9.95%. For the same molecule, the activity, negative = inhibition in test [3] is -4.67%. The Potency result in test [13] and in [6] was “inactive” each time.
